Experimental data as given in the supplement of paper PMC3545927.
Some of the results follow. The hit rate among all sequences tested is not known here.

Biological target: furin, P09958
Assay: furin cleavage Z-score vs untreated control; higher = more cleavage, active = 3.5 or more, inactive = 1 or less, 8 variable residues between constant flanks
In short: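 Cleavage by purified furin was measured on 8-mer peptides fused to a cDNA oligonucleotide and held on magnetic beads by their N-terminus. Reactions (0.01 ml, 1:10 enzyme:substrate) ran 7.5, 15 or 30 min in 50 mM HEPES pH 7.5 with CaCl2 and NaCl. Released DNA was adapter-tagged by PCR and sequenced, with read counts giving abundance. Log counts versus furin-free reactions were lowess-adjusted and scaled by median absolute deviation to give the cleavage Z-score.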

Chain of furin, P09958 (P09958 whole entry): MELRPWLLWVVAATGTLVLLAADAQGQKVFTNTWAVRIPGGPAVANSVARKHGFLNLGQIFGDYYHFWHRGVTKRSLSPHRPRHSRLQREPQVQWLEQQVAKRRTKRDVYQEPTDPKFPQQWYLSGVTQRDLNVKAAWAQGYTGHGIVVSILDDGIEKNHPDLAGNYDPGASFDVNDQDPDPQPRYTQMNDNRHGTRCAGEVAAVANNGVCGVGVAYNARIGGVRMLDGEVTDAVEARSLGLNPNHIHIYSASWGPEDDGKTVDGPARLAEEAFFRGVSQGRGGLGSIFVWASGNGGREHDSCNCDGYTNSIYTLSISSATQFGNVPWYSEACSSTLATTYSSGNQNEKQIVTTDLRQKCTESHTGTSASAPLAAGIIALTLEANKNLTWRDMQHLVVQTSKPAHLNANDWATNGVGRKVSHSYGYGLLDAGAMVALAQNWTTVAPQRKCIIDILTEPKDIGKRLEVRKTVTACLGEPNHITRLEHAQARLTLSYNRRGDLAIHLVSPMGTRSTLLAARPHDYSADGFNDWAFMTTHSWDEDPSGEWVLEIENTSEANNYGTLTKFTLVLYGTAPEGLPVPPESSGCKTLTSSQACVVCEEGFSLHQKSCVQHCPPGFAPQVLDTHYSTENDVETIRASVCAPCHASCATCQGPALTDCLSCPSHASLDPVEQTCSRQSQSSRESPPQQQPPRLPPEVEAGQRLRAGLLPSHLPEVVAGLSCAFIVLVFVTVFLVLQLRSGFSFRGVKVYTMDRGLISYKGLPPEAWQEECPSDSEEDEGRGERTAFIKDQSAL

Sequence | furin cleavage Z-score (7.5 min) | furin cleavage Z-score (15 min) | furin cleavage Z-score (30 min)
CATNPCSGSWAGNASASA [HC1861] | -0.962 (inactive) | -0.755 (inactive) | -0.828 (inactive)
CAEEVTSTWVAGNASASA [HC2172] | -0.33 (inactive) | 0.0818 (inactive) | 0.598 (inactive)
CAKTLRTKRNAGNASASA [FS-1352] | 9.31 (active) | 8.38 (active) | 6.89 (active)
CAKKMRNKRNAGNASASA [FS-42] | 10.5 (active) | 10.9 (active) | 9.3 (active)
CASTPCSAWLAGNASASA [HC2548] | -0.0997 (inactive) | -0.849 (inactive) | -0.533 (inactive)
CADREVPCHRAGNASASA [HC2431] | 0.898 (inactive) | 1.78 | 1.29
CATTPCSGSWAGNASASA [HC54] | -0.34 (inactive) | -3.09 (inactive) | -0.396 (inactive)
CAPPCVIGGAAGNASASA [HC444] | -0.324 (inactive) | -0.267 (inactive) | 0.0653 (inactive)
CARRRRLYWGAGNASASA [FS-1787] | -0.939 (inactive) | 0.513 (inactive) | -1.89 (inactive)
CARRRRLRTAAGNASASA [FS-1786] | 2.03 | 3.9 (active) | 4.2 (active)
CARRRRYAVAAGNASASA [FS-3232] | 4.58 (active) | 6.75 (active) | 6.05 (active)
CARRRRYKKKAGNASASA [FS-2182] | -0.133 (inactive) | -0.187 (inactive) | -0.000733 (inactive)
CARRRRYEGHAGNASASA [FS-2235] | 0.411 (inactive) | 0.839 (inactive) | -0.246 (inactive)
CARRRRYALSAGNASASA [FS-2801] | 5.16 (active) | 9.42 (active) | 8.62 (active)
CALIARDQLEAGNASASA [HC1587] | 1.19 | -0.286 (inactive) | 0.308 (inactive)
CAGHSRSRRAAGNASASA [FS-241] | 9.52 (active) | 9.9 (active) | 7.81 (active)
CACRARGMRAAGNASASA [FS-15] | -0.759 (inactive) | -0.9 (inactive) | -0.752 (inactive)
CAGRSRRPRLAGNASASA [FS-594] | 5.82 (active) | 7.31 (active) | 7.21 (active)
CAGRDAVILLAGNASASA [HC595] | -0.947 (inactive) | -0.587 (inactive) | -0.719 (inactive)
CAGRSRASRGAGNASASA [FS-1591] | 0.169 (inactive) | 0.355 (inactive) | 0.871 (inactive)
CAGRQRKPRPAGNASASA [FS-658] | -0.103 (inactive) | -1.02 (inactive) | -0.398 (inactive)
CAGTQRLTRAAGNASASA [FS-438] | 5.42 (active) | 7.11 (active) | 7.04 (active)

Sequence | furin cleavage Z-score (7.5 min) | furin cleavage Z-score (15 min) | furin cleavage Z-score (30 min)
CAGRSRSRRAAGNASASA [FS-1205] | 11.2 (active) | 9.2 (active) | 6.8 (active)
CAMERCSQHLAGNASASA [HC1713] | 1.58 | 0.689 (inactive) | 1.89
CAMLSRFGRFAGNASASA [FS-692] | -0.109 (inactive) | 0.852 (inactive) | 3.08
CARLSRPDSGAGNASASA [FS-1749] | -0.794 (inactive) | -0.615 (inactive) | -0.815 (inactive)
CARLSRFPRFAGNASASA [FS-490] | 8.21 (active) | 11.2 (active) | 11.1 (active)
CAIPSRRPRFAGNASASA [FS-255] | 5.86 (active) | 8 (active) | 9.09 (active)
CALRHHNLVYAGNASASA [HC1386] | 1.49 | 0.243 (inactive) | 1.05
CACINGVCWTAGNASASA [HC697] | -0.68 (inactive) | -1.02 (inactive) | -2.54 (inactive)
CALNCNDSLNAGNASASA [HC374] | -1.18 (inactive) | -0.292 (inactive) | -1.02 (inactive)
CADAESYSSMAGNASASA [HC1351] | 1.28 | 0.832 (inactive) | -0.308 (inactive)
CAVLEVVTSTAGNASASA [HC2270] | 0.137 (inactive) | -0.489 (inactive) | -0.471 (inactive)
CAVLHRNKRTAGNASASA [FS-1661] | 9.47 (active) | 9.94 (active) | 9.22 (active)
CAVLRRDVITAGNASASA [FS-2855] | 0.181 (inactive) | -1.21 (inactive) | 0.595 (inactive)
CASPGRHKRTAGNASASA [FS-380] | 8.84 (active) | 8.17 (active) | 6.66 (active)
CAVLGRKKRTAGNASASA [FS-1102] | 8.65 (active) | 9.15 (active) | 8.6 (active)
CAISLRFKRTAGNASASA [FS-172] | 7.22 (active) | 6.1 (active) | 6.83 (active)
CATPGDPKRTAGNASASA [FS-510] | -0.0828 (inactive) | 0.23 (inactive) | -0.487 (inactive)
CASPGRSARPAGNASASA [FS-93] | -1.18 (inactive) | -1.19 (inactive) | -1.31 (inactive)
CAYNPPLVETAGNASASA [HC1307] | -1.06 (inactive) | -1.13 (inactive) | -1.23 (inactive)
CADVEVVTSTAGNASASA [HC2290] | 1.98 | 0.479 (inactive) | 0.627 (inactive)
CAYSGGDIYHAGNASASA [HC1648] | -0.433 (inactive) | -0.656 (inactive) | -0.39 (inactive)
CAMHTRCHCGAGNASASA [HC1173] | -0.571 (inactive) | -2.41 (inactive) | -1.42 (inactive)
